PubChem BioAssay

Experiment: yeast AGP1-GFP fluorescence change, single-dose – cell-based, flow cytometry, S. cerevisiae, cherry picks, confirmation (AID 2273);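 further: median GFP channel fluorescence over the whole cell population gate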
Settings: S. cerevisiae AGP1-GFP strain, 3 h, at 10 µM;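 active means GFP response above 150% of the DMSO level; inconclusive means fewer than 70 events counted for a yeast strain; inactive means the rest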

GFP response, % of DMSO, inactive:
COc1ccc(COC(=O)c2n[nH]c3ccccc23)cc1F 95%
CCCc1cc(N2CCN(c3ccccn3)CC2)n2nc(C)c(-c3ccccc3)c2n1 109%
O=C1c2ccccc2C2=Nc3ccccc3SC(c3cccc(F)c3)C12 (stereo unspecified) 103%
CCOC(=O)COc1c(Cl)cc(/C=C2\N=C(C)OC2=O)cc1OC 98.9%
Cc1nn2c(N3CCN(C(=O)c4ccco4)CC3)cc(C(C)(C)C)nc2c1-c1ccccc1 97.6%
Cc1ccc(S(=O)(=O)N(CC(=O)NCc2ccncc2)Cc2ccccc2F)cc1 102%
Cc1ccc(N2C(=O)C3C4C=CC(CNC(=S)Nc5ccc(F)cc5)(O4)C3C2=O)cc1 (stereo unspecified) 105%
COc1ccc(CC(=O)Oc2ccccc2C)cc1 94.3%
Cc1cc(C=C2C(=O)c3ccccc3C2=O)c(C)n1-c1cccc(C(=O)O)c1 100%
CC(C)c1ccc2c(c1)C1(NN=C(c3ccccc3)S1)C(=O)N2 (stereo unspecified) 95.7%
O=C(N/N=C\c1ccc(F)cc1)c1cc(OCC(F)(F)F)ccc1OCC(F)(F)F 105%
Cc1cc(NCCCN2CCOCC2)n2ncc(-c3ccccc3)c2n1 102%
COc1cc(NC(C)=O)ccc1NC(=O)c1cc2ccccc2o1 102%
COc1ccc(CCN2C(=O)c3cccc4cccc(c34)C2=O)cc1OC 105%
CN(O)/C=c1/ccc2c(n1)C(=O)C=CC=2 93.2%
C/C(=N\NC(=O)c1ccc(Cl)c(Cl)c1)c1cccc(NC(=O)C(C)C)c1 96%
